Screens from PubChem.
MITF act: activators of MITF-driven TRPM1 promoter activity in SK-MEL-5 cells; SK-MEL-5 TRPM1-promoter luciferase, 24 h; % of positive control, neutral wells = 0; 0.75% of 300,000 active; activation, % at 12.5 µM;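 active = mean activation of at least 80% with every replicate also reaching 80%; inconclusive = mean reaches 80% but some replicate falls short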;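 also: 0% = neutral control wells and 100% = parthenolide positive control wells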
EWS-Fli block: EWS/Fli transcriptional activity inhibition. 0.67% of 350,000 active. A673 NR0B1-luciferase reporter, viability-normalised. inhibition, % at 12.6 µM;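 active = mean inhibition of at least 50% after viability correction, with every replicate also passing that limit; inconclusive = mean reaches 50% but only one of two replicates passes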;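 also: firefly luciferase signal divided by Alamar Blue viability fluorescence both relative to DMSO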
esBAF inh: inhibitors of esBAF chromatin remodeling in mouse ES cells | reporter increase, % at 12.5 µM | AID 602393 | 2% of 350,000 active | Bmi1-luciferase knock-in reporter, 24 h; 100% = twice the neutral-well signal; in the data active = activation above about 40%; inconclusive = no clear call, values can overlap the other calls;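 also: 0% = median of the plate's neutral control wells and 100% = double that signal; a rise in the Bmi1 reporter signal indicates esBAF inhibition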
PAX8 reporter: inhibitors of PAX8 transcriptional activity in RMG-I cells. inhibition, % at 12.6 µM. RMG-I TPO-luciferase reporter, SteadyGlo, 24 h. AID 652154. 1.2% of 360,000 active;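 active = mean replicate inhibition at least 60% with every replicate also reaching 60%; inconclusive = only one of the two criteria is met; inactive = mean below 60% and not all replicates reaching 60%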;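 also: luciferase light reporting Pax8 driven TPO promoter activity; plate controls were median of neutral control wells for no effect and mitoxantrone controls for full effect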
MITF TRPM1 inh: inhibitors of MITF-driven TRPM1 promoter in melanoma cells. SK-MEL-5 TRPM1 promoter luciferase, 24 h. 0.83% of 330,000 active. AID 488899. inhibition, % at 12.5 µM;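 active = mean inhibition across replicates of 60% or more, whatever share of single replicates reaches that level; inconclusive = some that reach 60%, reason not given; inactive = mean inhibition across replicates below 60%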
Wnt act: activators of Wnt/beta-catenin signaling; Wnt/beta-catenin reporter cell assay, activator, plate reader; activation, % at 9.35 µM; 1.2% of 300,000 active; AID 743398; in the data active = activation above about 30%, passing the limit was not always enough; inconclusive = no clear call, values can overlap the other calls;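 also: 0% = neutral control wells and 100% = positive control wells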
An asterisk follows results filed as active. The list is not random: actives were taken first. Their share in the collection is about 4%.

How did C[C@@H]1CN([C@H](C)CO)C(=O)c2cc(NC(=O)c3ccncc3)ccc2O[C@@H](C)CCCCO[C@H]1CN(C)C(=O)Nc1ccccc1 do in these assays?
EWS-Fli block: 4; esBAF inh: 4; PAX8 reporter: -6

How did C(=C\c1nc(-c2cccnc2)no1)/c1ccccc1 do in these assays?
MITF act: 75; EWS-Fli block: -81; esBAF inh: 20; PAX8 reporter: -165; MITF TRPM1 inh: -82; Wnt act: 48*

What do the screens show for `C[C@H](CO)N1C[C@H](C)[C@@H](CN(C)S(=O)(=O)c2ccc(Cl)cc2)Oc2ccc(N(C)C)cc2C1=O`?
EWS-Fli block: 6; PAX8 reporter: -13

What do the screens show for `Cc1cc(C(=O)CN2C(=O)NC3(CCCCC3)C2=O)c(C)n1Cc1ccc2c(c1)OCO2`?
MITF act: 32; esBAF inh: 51*; MITF TRPM1 inh: -29

What do the screens show for `COCCNC(=O)C[C@H]1CC[C@@H]2[C@H](COC[C@H](O)CN2S(=O)(=O)c2ccccc2C)O1`?
EWS-Fli block: -4; esBAF inh: -5; PAX8 reporter: -7

How did O=C1C=C(c2ccc(-c3ccccc3)cc2)C[C@@H](c2ccc(F)cc2)C1 do in these assays?
MITF act: 16; EWS-Fli block: 3; esBAF inh: -1; PAX8 reporter: 4; MITF TRPM1 inh: -8; Wnt act: 20

How did COCC(=O)N1CCC2(CC1)CN(Cc1ccccn1)[C@@H](CO)c1[nH]c3cc(OC)ccc3c12 do in these assays?
EWS-Fli block: 9

Results for Cc1noc(C)c1S(=O)(=O)N(C)C[C@@H]1OCCCC[C@@H](C)Oc2ccc(NS(=O)(=O)c3cccs3)cc2C(=O)N([C@H](C)CO)C[C@H]1C ?
EWS-Fli block: 11; esBAF inh: 3; PAX8 reporter: 32

Results for N#Cc1cc2cc3c(cc2nc1SCC(=O)N1CCOCC1)OCO3 ?
EWS-Fli block: -78; esBAF inh: 52*; PAX8 reporter: -103; MITF TRPM1 inh: -89; Wnt act: inconclusive

What do the screens show for `CC(C)CC#Cc1cnc2c(c1)C(=O)N([C@H](C)CO)C[C@H](C)[C@H](CN(C)S(=O)(=O)c1cn(C)cn1)O2`?
EWS-Fli block: 2; esBAF inh: 1; PAX8 reporter: -21

What do the screens show for `COc1cc(Cl)ccc1OCc1cc(C(=O)NC(C)Cc2cnccn2)no1` (stereo not drawn)?
MITF act: 88*; esBAF inh: 67*; PAX8 reporter: -186; MITF TRPM1 inh: -82; Wnt act: 47*

What do the screens show for `C[C@H]1CN([C@@H](C)CO)S(=O)(=O)c2ccc(C#CCN(C)C)cc2O[C@H]1CN(C)C(=O)CC1CC1`?
EWS-Fli block: -5; esBAF inh: 7; PAX8 reporter: 5

What do the screens show for `CN(c1ccc(C(=O)NCCSC(C)(C)C)cc1)S(=O)(=O)c1ccccc1`?
MITF act: 7; EWS-Fli block: -67; esBAF inh: 0; PAX8 reporter: -12; MITF TRPM1 inh: -5; Wnt act: 44*

How did CCOc1ccccc1NC(=O)c1nnn(-c2ccc3c(c2)OCCO3)c1N do in these assays?
EWS-Fli block: -31; esBAF inh: 22; PAX8 reporter: 4; MITF TRPM1 inh: -32; Wnt act: 2

What do the screens show for `Cc1ccc(/C=N/Nc2ccc(C(=O)O)cc2)s1`?
MITF act: -82; EWS-Fli block: 67*; esBAF inh: -20; PAX8 reporter: 75*; MITF TRPM1 inh: 81*; Wnt act: -4

How did Cc1cc(C)c2nc(N3CCCC(C(=O)NCCN4CCOCC4)C3)sc2c1 (stereo not drawn) do in these assays?
MITF act: 15; EWS-Fli block: -50; esBAF inh: 68*; MITF TRPM1 inh: -12; Wnt act: 13

What do the screens show for `COc1ccccc1OCc1cc(C(=O)N(C)CCC2CCCCO2)no1` (stereo not drawn)?
MITF act: 52; EWS-Fli block: -72; esBAF inh: 76*; MITF TRPM1 inh: -47; Wnt act: 20

Results for COc1ccc(S(=O)(=O)Nc2cccc(-c3ccc4nncn4n3)c2)cc1 ?
MITF act: -23; EWS-Fli block: 64*; esBAF inh: -23; PAX8 reporter: 41; MITF TRPM1 inh: 24; Wnt act: -9

How did CC(C)Oc1ccc(C(=O)OCC(=O)c2ccc[nH]2)cc1 do in these assays?
MITF act: 89*; EWS-Fli block: -4; esBAF inh: 65*; PAX8 reporter: -151; MITF TRPM1 inh: -85; Wnt act: 45*
